Results reported in the antibiotic and cytotoxicity screens of Wong et al. (2023).
Screen size: about 39,000 compounds; about 3,300 (8.5%) were called active. The sample as a whole holds a higher share of actives than the screen did.

test system: HepG2; experiment: cytotoxicity call (relative viability < 0.9); conditions: 10 µM

Structure (SMILES) | cytotoxicity call
O=[N+]([O-])c1cc(O)c(O)c([N+](=O)[O-])c1 | inactive
CC(C)C[C@@H](N)C1(c2ccc(Cl)cc2)CCC1 | inactive
C1CO[C@H]2[C@@H](C1)CNC[C@H]2N1CCOCC1 | inactive
CCOCC(=O)N1CC[C@H]2CNC[C@H]21 | inactive
CC(C)C[C@@H]1C(=O)N2CCC[C@@H]2[C@]2(O)O[C@@](NC(=O)[C@@H]3C=C4c5cccc6[nH]c(Br)c(c56)C[C@@H]4N(C)C3)(C(C)C)C(=O)N12 | inactive
Cc1nc2c(=O)n(C)c(=O)nc-2n(C)n1 | active
C[C@H](CO)N1C[C@H](C)[C@H](CN(C)C(=O)Oc2cccc3ccccc23)OCc2cnnn2CCCC1=O | inactive
Cc1ccc(C[C@H]2CCCN2)cc1C | inactive
C[C@@H](CN)CC(=O)O | inactive
[N-]=[N+]=NCc1ccccc1C[C@]1(C(=O)NCCN2CCOCC2)N=C(c2ccc(OCCCO)cc2)O[C@H]1c1ccccc1N=[N+]=[N-] | active
CC12CCC(=O)C=C1C=CC1C2CCC2(C)C1CCC2(O)CCC(=O)[O-].[K+] (configuration not stated) | inactive
C[C@@H]1CCC(=O)O1 | inactive
C=CCC1(O)CCC2C3CCC4=CCCCC4C3CCC21C (configuration not stated) | inactive
Cc1cnc[nH]1 | inactive
COC(=O)[C@]1(Cc2ccccc2CN=[N+]=[N-])N=C(c2ccc(OCCCO)cc2)O[C@@H]1c1ccccc1CN=[N+]=[N-] | active
CCN(CC)S(=O)(=O)c1ccc(Cn2nc(C(=O)Nc3ccc(N4CCCCC4)cc3)c3ccccc32)cc1 | inactive
C[N+](C)(C)CCCCCCCCCC[N+](C)(C)C.[Br-].[Br-] | inactive
O=C1N[C@@H]2C(=C[C@H](O)[C@@H](O)[C@H]2O)c2cc3c(c(O)c21)OCO3 | active
Oc1ccccc1-c1ccccc1 | inactive
CCN1C[C@]2(C)CC[C@H](O)[C@@]34[C@@H]5C[C@H]6[C@H](O)[C@@H]5[C@](O)(C[C@@H]6OC)[C@](O)([C@@H](OC)[C@H]23)[C@@H]14 | inactive
C[C@@]12NC(=O)CN1CCc1ccccc12 | inactive
N[C@@H](C(=O)O)c1cc(=O)[nH]o1 | inactive
O=[N+]([O-])c1c(NCCO)ccc2nonc12 | inactive
C[C@H]1CN([C@@H](C)CO)C(=O)CCCn2nncc2CO[C@@H]1CN(C)C(=O)Oc1cccc2ccccc12 | inactive
Cc1cc([C@@H](C#N)c2ccc(Cl)cc2)c(Cl)cc1NC(=O)c1cc(I)cc(I)c1O | inactive
COC12CC(COC(=O)c3cncc(Br)c3)CN(C)C1Cc1cn(C)c3cccc2c13 (configuration not stated) | active

Structure (SMILES) | cytotoxicity call
CN1C[C@H]2CN[C@H]2C1 | inactive
CC1CCC2(NC1)OC1CC3C4CCC5CC(O)CCC5(C)C4CCC3(C)C1C2C.Cl (configuration not stated) | inactive
Cc1nccc2c1[nH]c1ccccc12 [listing 1 of 2 here] | inactive
CC(C)C[C@H](NC(=O)[C@H](CO)NC(=O)CNC(=O)[C@H](CC(C)C)NC(=O)[C@H](CCC(=O)O)NC(=O)[C@H](Cc1ccc(O)cc1)NC(=O)[C@H](CO)NC(=O)[C@H](CC(N)=O)NC(=O)[C@H](Cc1ccccc1)NC(=O)[C@H](CO)NC(=O)[C@@H](N)CSSC[C@H](N)C(=O)N[C@@H](Cc1ccc(O)cc1)C(=O)NCC(=O)N[C@@H](CCCNC(=N)N)C(=O)N[C@@H](CCCCN)C(=O)N[C@@H](CCCCN)C(=O)N[C@@H](CCCNC(=N)N)C(=O)N[C@@H](CCCNC(=N)N)C(=O)N[C@@H](CCC(N)=O)C(=O)N[C@@H](CCCNC(=N)N)C(=O)N[C@@H](CCCNC(=N)N)C(=O)N[C@@H](CCCNC(=N)N)C(=O)O)C(=O)O | inactive
CCN1CCN(c2nc(=O)cc(C)[nH]2)CC1 | inactive
Cc1[nH]c2ccc(O)cc2c1CCN | inactive
Cc1nccc2c1[nH]c1cc(O)ccc12 [listing 1 of 2 here] | active
Cc1nccc2c1[nH]c1cc(O)ccc12 [listing 2 of 2 here] | inactive
CC(C)c1cccc2c1OCC[C@H](N)[C@@H]2O | inactive
CC(C)C12OC1C1OC13C1(C)CCC4=C(COC4=O)C1CC1OC13C2O (configuration not stated) | active
Br.CN1C2CC(OC(=O)C(CO)c3ccccc3)CC1C1OC12 (configuration not stated) | inactive
CC(=O)O[C@@]12CO[C@@H]1C[C@H](O)[C@@]1(C)C(=O)[C@H](O)C3=C(C)[C@@H](OC(=O)[C@H](O)[C@@H](NC(=O)c4ccccc4)c4ccccc4)C[C@](O)([C@@H](OC(=O)c4ccccc4)[C@H]21)C3(C)C | active
Cc1cccnc1N1CCNCC1 | inactive
O=C(O)CF.[NaH] | inactive
CCCCCCCCCC(=O)O[C@@H]1[C@@H](C)[C@]2(O)[C@@H](C=C(CO)C[C@]3(O)C(=O)C(C)=C[C@@H]23)[C@@H]2C(C)(C)[C@@]12OC(=O)CCCCCCCCC | active
OC[C@@H](O)Cc1ccc2c(c1)OCO2 | inactive
Cc1nccc2c1[nH]c1ccccc12 [listing 2 of 2 here] | active
C[C@@H]1CN([C@H](C)CO)C(=O)CCCn2cc(nn2)CO[C@H]1CN(C)C(=O)Oc1cccc2ccccc12 | inactive
Cl.NCCc1cc(O)c(O)cc1O | inactive
O[C@H]1[C@H]2[C@H](O)CCCN2C[C@H]1O | inactive
C[C@@H](N)Cc1ccc2occc2c1 | inactive
Cc1ccnc(N2CCNCC2)c1 | inactive
COc1ccc2c(c1)[nH]c1c(C)nccc12 | active
COc1ccc(C(=O)O[C@H]2CC[C@@]3(C)[C@@H]4CC[C@H]5[C@]6(O)C[C@H](O)[C@@]7(O)[C@@H](CN8C[C@@H](C)CC[C@H]8[C@@]7(C)O)[C@]6(O)C[C@@]53O[C@]24O)cc1OC | inactive
C[C@@H]1CN([C@@H](C)CO)C(=O)CCCn2nncc2CO[C@@H]1CN(C)C(=O)Oc1cccc2ccccc12 | inactive
C#CCO[C@H]1CN2CCC1CC2 | inactive

Structure (SMILES) | cytotoxicity call
O=C(NCc1ccccc1)[C@H]1C[C@H]2CNC[C@H]1O2 | inactive
N/N=C(/N)NO | inactive
NCCc1ccc(S(=O)(=O)F)cc1 | inactive
O=C(NC[C@H]1CCC2(CCNCC2)O1)C1CC1 | inactive
N[C@H]1CCCN(Cc2cccnc2)C1 | inactive
CN1CCc2cc([C@H](CN)N(C)C)ccc21 | inactive
COc1cc2c3cc1Oc1c(OC)c(OC)cc4c1[C@@H](Cc1cccc(c1)Oc1ccc(c(O)c1)C[C@@H]3N(C)CC2)N(C)CC4 | inactive
CN(C)C(=O)Oc1ccc[n+](C)c1 | inactive
CC(C)N(CCC(C(N)=O)(c1ccccc1)c1ccccn1)C(C)C.O=P(O)(O)O (configuration not stated) | inactive
N#CCCN.O=C(O)C=CC(=O)O | inactive
C=C(C)[C@H]1CN[C@H](C(=O)O)[C@@H]1CC(=O)O | inactive
O=c1cccc2n1C[C@@H]1CNC[C@H]2C1 | inactive
CNC(=O)Oc1ccc2c(c1)C1(C)CCN(C)C1N2C (configuration not stated) | active
CNC(=O)[C@@H]1COC[C@@H]2CN(CC(C)C)C[C@@H]21 | inactive
CN(CCC[C@@H](O)c1cccnc1)[NH2+][O-] | inactive
C1COC2(CN1)CNC2 | inactive
O=C([O-])CCCO.[Na+] | inactive
CC(=O)OC1CC(OC(C)=O)C2(C)C(CC(OC(C)=O)C3(C)C2CCC2(C)C(c4ccoc4)C(=O)C4OC423)C1(C)C (configuration not stated) | inactive
C[C@@H]1[C@H](O)[C@@H](C)/C=C\C=C/CC\C=C/C=C\C=C/C=C\[C@@H](O[C@@H]2O[C@H](C)[C@@H](O)[C@H](N)[C@@H]2O)C[C@@H]2O[C@](O)(C[C@@H](O)[C@H](O)CC[C@@H](O)C[C@@H](O)C[C@@H](O)CC(=O)O[C@H]1C)C[C@H](O)[C@H]2C(=O)O | inactive
Oc1ccc(Cl)cc1Cc1cc(Cl)ccc1O | active
CCCCC[C@H]1C(=O)O[C@H](C)[C@H](NC(=O)c2cccc(NC=O)c2O)C(=O)O[C@@H](C)[C@@H]1OC(=O)CC(C)C | active
N=C(N)N/N=C/c1ccc2c(c1)OCO2 | inactive
O=[N+]([O-])c1cc([As](=O)(O)O)ccc1O | inactive
CCOCC(=O)N1C[C@H]2CNC[C@H]2C1 | inactive
CC(=C1C(=O)NC(=O)NC1=O)c1ccc(N)cc1 | inactive
